# D1 potentiator: enhances dopamine response at the human D1 receptor | P21728 | HEK293 TREx D1 cells, calcium flux, dopamine EC20 potentiation | potentiation, % at 10 µM | actives 0.036% (n = 360,000); in the data active means potentiation above about 30%; further: 0% is about no effect
# D1 agonist: activates the human D1 dopamine receptor; actives 1% (n = 360,000); P21728; HEK293 T-REx D1 cells, calcium flux, agonist mode; activation, % at 2 µM; further: 0% is about no effect
#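 Inducible HEK293 T-REx D1 cells, force-coupled to calcium signalling, were plated at 4000 cells/well with tetracycline and held overnight at 30 C. After no-wash calcium dye loading, compound-evoked calcium rise over 180 s flagged agonists.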
# D1 antagonist: human D1 dopamine receptor antagonism. activity change, negative = inhibition, % at 10 µM. AID 504652. actives 3.2% (n = 360,000). P21728. HEK293 TREx D1 cells, calcium flux, dopamine EC80; hits give low values; in the data active means activity change below about -30%; further: on the % scale 0 is the no-effect control and ±100 the full control effect
#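 Inducible Hek293 Trex D1 cells (tetracycline, overnight, 30 C). Calcium dye 30–90 min RT. Antagonist mode: EC80 dopamine added after 180 s compound read.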
# TRHR agonist: activates the human TRH receptor; P34981; TRHR cells, calcium flux fluo-8, FDSS agonist mode; activation, % at 2 µM; actives 0.18% (n = 360,000); AID 493084; further: 0% is about no effect
# Target sequence (P34981 whole entry, looked up): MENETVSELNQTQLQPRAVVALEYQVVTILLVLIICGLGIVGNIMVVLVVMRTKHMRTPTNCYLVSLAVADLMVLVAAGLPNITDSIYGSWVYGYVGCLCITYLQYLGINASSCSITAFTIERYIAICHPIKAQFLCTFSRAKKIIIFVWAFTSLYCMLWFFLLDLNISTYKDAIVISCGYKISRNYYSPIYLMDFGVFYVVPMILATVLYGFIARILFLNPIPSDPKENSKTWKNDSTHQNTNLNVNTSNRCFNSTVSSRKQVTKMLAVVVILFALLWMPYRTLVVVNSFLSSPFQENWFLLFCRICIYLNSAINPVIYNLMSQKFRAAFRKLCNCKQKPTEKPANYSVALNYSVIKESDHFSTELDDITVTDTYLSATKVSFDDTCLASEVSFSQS
#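 TRHR-expressing cells loaded with fluo-8 calcium dye; 23 nL library compound pin-transferred, kinetic FDSS fluorescence (Ex 480/Em 530) recorded about 180 s for agonist-induced calcium release, before a 10 nM TRH EC20 addition for potentiator mode.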
# Glioma ERSR ind: ER stress response induction in glioma. AID 602332. actives 0.02% (n = 420,000). U87-MG GRP78 promoter luciferase reporter, 16 h. Potency, µM, for inactives: top-dose activation, actives largely listed as activators; active means well fitted activation curve with a large enough effect; further: potency means the concentration at half of the fitted maximal effect; series mostly up to about 76 µM; % of control where 0% means no effect; nearly all actives have a fitted effect of over 35% in size
#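 Stably transfected U87-MG glioma cells carrying a GRP78-based luciferase sensor; 16 h compound incubation. Luminescence end-point read 10 min after Bright-Glo addition at room temperature.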
# TRHR enhancer: allosteric enhancers of human TRH receptor | enhancement, % at 2 µM | TRHR cells, fluo-8 calcium fluorescence, EC20 TRH enhancement | actives 0.66% (n = 360,000) | AID 493056 | P34981; in the data active means enhancement above about 30%; further: 0% is about no effect
#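 Enhancer read-out: after compound pinning and an initial kinetic agonist-mode read, an EC20 of TRH (10 nM final) was injected and fluo-8 calcium signal (Ex 480/Em 530) followed at 1 s/cycle for 100 cycles in TRHR-expressing cells.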
# An asterisk follows results filed as active; u = inconclusive; x = not tested or not shown; ! = not active in a repeat. An excerpt weighted towards active compounds, which were near 4% of everything screened. Unless noted, no stated cut-off is given here; in the data, active means activation above about 30%; inactive means the rest.
SMILES,D1 potentiator,D1 agonist,D1 antagonist,TRHR agonist,Glioma ERSR ind,TRHR enhancer
CCCOc1ccc(N2C(=O)CC(N3CCN(c4nc5ccccc5s4)CC3)C2=O)cc1 (configuration not stated),2.7,3.0,-30.8*,-1.4,-3.6%,3.2
O=[N+]([O-])c1cc(C(F)(F)F)ccc1Sc1ccccn1,-7.8,-0.7,12.6,0.2,-3.8%,-1.1
Cc1ccc(-n2ncc3c(SCC(=O)NNC(=O)C(C)C)ncnc32)cc1,-5.4,1.9,-53.6*,0.5,0.2%,3.3
Cc1ccc(-c2cc(C(=O)O)c3ccccc3n2)s1,-5.9,0.7,-45.8*,0.9,4.2%,1.9
Cc1ccc(N(C(C)C(=O)Nc2ccc(S(=O)(=O)N3CCOCC3)cc2)S(C)(=O)=O)cc1C (configuration not stated),-4.8,0.9,-16.6,-0.7,-4.6%,-0.8
COc1cccc(C(=O)c2c(N)c(-c3nc(-c4ccccc4)cs3)c3ccccn23)c1,1.7,7.6,-42.7*,0.5,x,8.2
O=C(CN1CCCN(Cc2ccc(F)cc2Cl)C1=O)NC1CCCCCCC1,-12.8,2.7,-4.8,-0.8,-1.3%,-6.3
Cc1nnc(NC(=O)CSc2nnc(Cc3cccn3C)n2-c2ccccc2)s1,-8.8,2.9,10.2,0.2,1.0%,39.3*
COc1ccc(/C=C/CN2CCC(CO)(Cc3ccccc3Cl)CC2)cc1,3.1,109.5*,-0.5,3.1,-0.3%,-8.7
COc1ccc(S(=O)(=O)N2CCN(C3CCCCCCC3)CC2)cc1,-7.2,-0.7,-68.2*!,-4.1,-1.7%,-4.9
Cc1nnc2ccc(-c3ccc(NC(=O)c4ccc(Cl)nc4)cc3)nn12,-4.2,-0.6,2.9,0.2,x,0.3
O=[N+]([O-])c1ccc(CSc2ccccn2)cc1,-0.8,1.5,-3.8,-1.3,2.8%,-2.5
CCN1CCN(C(=O)Nc2cc(Cl)ccc2OC)CC1,-1.5,1.7,-0.5,0.2,5.8%,0.0
COc1ccc(-c2nnn(CC(=O)N(Cc3ccccc3Cl)C(C(=O)NCC3CCCO3)c3ccco3)n2)cc1 (configuration not stated),0.5,0.6,-18.1,0.3,-2.4%,-1.8
NC(=O)C1(c2ccccc2)CCCN1C(=O)c1ccc(Br)cc1 (configuration not stated),-3.2,0.3,0.5,-0.6,-1.2%,-3.1
CCNC(=O)N1CCN(CCCC(c2ccc(F)cc2)c2ccc(F)cc2)CC1,-4.1,21.4,-72.8*,3.9,-4.9%,-8.8
Cc1ccc(C)c(Sc2ccc(NC(=O)CCN3C(=O)NC4(CCCC4)C3=O)cc2)c1,4.5,6.9,-33.0*,0.2,-5.3%,3.1
COc1ccc(C2C(C(=O)N3CCCCC3)CCC(=O)N2c2cc(OC)c(OC)c(OC)c2)cc1 (configuration not stated),-7.0,-2.6,-6.3,0.2,-5.3%,-9.2
Cc1cc(C)n(S(=O)(=O)c2cc(C)c(C)cc2C)n1,-11.8,0.9,-31.0*,-1.6,-2.0%,6.3
O=C(N/N=C/c1c[nH]c2ccc(Br)cc12)c1ccncc1,-3.4,0.6,14.9,0.6,-1.1%,0.5
COc1cccc(Oc2c(C)oc3c(CN4CCCC4)c(O)ccc3c2=O)c1,-8.9,2.4,-21.5,0.6,-1.8%,-4.3
CCCN(c1ccc(OCC)cc1)S(=O)(=O)c1ccc2c(c1)CCN2C(=O)CCC(=O)O,11.8,2.8,23.4,0.1,-3.3%,-3.7
C[C@H](CO)N1C[C@H](C)[C@@H](CN(C)Cc2ccc(-c3ccccc3)cc2)Oc2c(NC(=O)Cc3ccccc3)cccc2C1=O,x,x,x,x,-2.2%,x
COc1ccc(Nc2nc(N3CCCCC3)c3ccccc3n2)cc1,-15.5,8.1,-48.9*,-0.2,u,-2.6
O=S(=O)(NCCN1CCOCC1)c1cc(Cl)c(Cl)cc1Cl,-5.0,6.2,-31.3*,1.3,-1.7%,-11.5
SMILES,D1 potentiator,D1 agonist,D1 antagonist,TRHR agonist,Glioma ERSR ind,TRHR enhancer
CCN(CC)C(=O)Cn1cc(C(=O)C(=O)NCCc2ccc(S(N)(=O)=O)cc2)c2ccccc21,-12.8,1.5,-74.4*,0.5,-1.0%,-3.5
Brc1ccccc1-n1ncc2c1ncn1nc(Cc3ccccc3)nc21,-0.1,0.3,-63.0*,-0.4,x,-4.2
COc1ccc(NC(=O)Nc2cccc([N+](=O)[O-])c2)cc1Cl,-19.7,20.1,-57.1*,2.7,-1.1%,-0.6
COc1ccc(CCNC(=O)c2ccc(Cl)nc2)cc1,x,1.5,-17.6,-0.2,1.3%,-4.4
COc1ccc(OC(C)c2nc3ccccc3[nH]2)cc1 (configuration not stated),7.7,0.0,-32.6*,-0.7,-0.5%,2.2
COc1ccc(CCN2C(=O)c3[nH]nc(-c4ccccc4O)c3C2c2ccc(OC)c(OC)c2)cc1 (configuration not stated),1.6,2.3,-1.5,-0.1,1.8%,30.8*
Cc1cc(C)nc(SCC(=O)Nc2ccnc3ccccc23)n1,1.7,23.6,-10.2,-3.0,0.6%,0.8
CC1Cc2ccccc2N1C(=O)C1CC(=O)N(c2ccccc2)C1 (configuration not stated),-6.7,0.3,-5.9,0.8,-1.9%,7.3
CCOc1ccc(Nc2nc(N)c([N+](=O)[O-])c(N3CCOCC3)n2)cc1,-6.0,1.4,-0.9,0.6,4.7%,37.6*
Oc1ccccc1N=Cc1c(O)ccc2ccccc12,2.0,101.3*,4.9,26.7,-0.6%,4.2
C=CCn1c(SC(CCO)C(=O)NCc2ccco2)nc2sc3c(c2c1=O)CCC3 (configuration not stated),-2.1,-0.3,-8.8,0.0,2.7%,-5.5
O=C(c1ccc2c(c1)OCO2)N(c1ccccc1)C1C=CS(=O)(=O)C1 (configuration not stated),1.5,2.7,-39.6*,0.1,3.1%,-4.3
CCc1ccc(NC(=O)CC2C(=O)N(c3cccc(C)c3)C(=O)N2Cc2cccs2)cc1 (configuration not stated),-2.7,2.6,-37.9*,0.6,0.4%,-0.3
COc1ccc(N(CC(=O)NCc2ccccc2)S(=O)(=O)c2c(C)n[nH]c2C)cc1,-5.2,3.9,27.3,0.0,-1.6%,3.9
Cc1cc(C)c2c(NC(=S)NC(=O)c3ccccc3)nn(C)c2n1,-1.1,3.7,11.8,0.1,-3.7%,5.0
Cc1ccccc1-c1ncc(CN2CCC(CO)(CCCc3ccccc3)CC2)cn1,-3.5,9.9,-54.5*,-1.7,-2.9%,7.6
O=S(=O)(NCCc1ccccc1)c1ccc(F)cc1,-5.0,-2.0,-20.4,-0.2,1.5%,-3.2
